Measurements as given in the supplement of paper PMC8371130.
Structures can show the parent of a compound that is named as a salt.

Test system: HL-1
Assay: relative cell viability (CellTiter-Glo) vs DMSO control (% of DMSO control); higher = more viable cells
How it was run: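 Plating of HL-1 mouse atrial cardiomyocytes at 1000 cells per well in 384-well plates was done together with compounds at 40, 200, 1000 or 5000 nM in 0.01% DMSO. A day later the cells faced 48 h of 1% O2 and then 24 h of reoxygenation, or matching normoxia. Viability was measured via CellTiter-Glo luminescence and set relative to vehicle-treated control cells.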

[1] = oxygen condition: hypoxia 48 h (1% O2) + reoxygenation 24 h, 40 nM
[2] = oxygen condition: hypoxia 48 h (1% O2) + reoxygenation 24 h, 200 nM
[3] = oxygen condition: hypoxia 48 h (1% O2) + reoxygenation 24 h, 1000 nM
[4] = oxygen condition: hypoxia 48 h (1% O2) + reoxygenation 24 h, 5000 nM
[5] = oxygen condition: normoxia 72 h, 40 nM
[6] = oxygen condition: normoxia 72 h, 200 nM
[7] = oxygen condition: normoxia 72 h, 1000 nM
[8] = oxygen condition: normoxia 72 h, 5000 nM

| SMILES | relative cell viability [1] | relative cell viability [2] | relative cell viability [3] | relative cell viability [4] | relative cell viability [5] | relative cell viability [6] | relative cell viability [7] | relative cell viability [8] |
| --- | --- | --- | --- | --- | --- | --- | --- | --- |
| CC(CN(C)C)CN1c2ccccc2CCc2ccccc21 (centres undefined) [Trimipramine Maleate] | 103 | 105 | 111 | 111 | 99.2 | 101 | 102 | 94.2 |
| CCOc1nc2cccc(C(=O)OCc3oc(=O)oc3C)c2n1Cc1ccc(-c2ccccc2-c2noc(=O)[nH]2)cc1 [Azilsartan Medoxomil] | 101 | 99.2 | 116 | 116 | 93.4 | 103 | 100 | 114 |
| C[C@H](Cc1cc2c(c(C(N)=O)c1)N(CCCO)CC2)NCCOc1ccccc1OCC(F)(F)F [Silodosin] | 106 | 98.3 | 102 | 105 | 102 | 104 | 108 | 104 |
| CCOC(=O)[C@H](CCc1ccccc1)N[C@@H](C)C(=O)N1Cc2cc(OC)c(OC)cc2C[C@H]1C(=O)O [Moexipril HCl] | 105 | 102 | 107 | 67.2 | 100 | 98.2 | 90.7 | 64.1 |
| Nc1[nH]cnc2ncnc1-2 [Adenine sulfate] | 101 | 101 | 105 | 111 | 113 | 105 | 110 | 113 |
| CCCN(CCC)S(=O)(=O)c1ccc(C(=O)O)cc1 [Probenecid] | 103 | 109 | 108 | 110 | 101 | 104 | 109 | 115 |
| CN1CCN(C2=Nc3ccccc3Oc3ccc(Cl)cc32)CC1 [Loxapine Succinate] | 100 | 103 | 105 | 116 | 103 | 111 | 102 | 125 |
| CN1CCC(=C2c3ccccc3C=Cc3ccccc32)CC1 [Cyproheptadine HCl] | 97.1 | 95.8 | 102 | 110 | 100 | 98.1 | 102 | 118 |
| CC(=O)O[C@H]1C[C@@H]2CC[C@@H]3[C@H](CC[C@@]4(C)[C@H]3C[C@H]([N+]3(C)CCCCC3)[C@@H]4OC(C)=O)[C@@]2(C)C[C@@H]1N1CCCCC1 [Vecuronium Bromide] | 112 | 118 | 114 | 119 | 112 | 115 | 122 | 124 |
| CC(C)NCC(O)COc1ccc(COCCOC(C)C)cc1 (centres undefined) [Bisoprolol] | 93.2 | 103 | 87.2 | 101 | 90.8 | 101 | 85.4 | 108 |
| CN(C(=O)CN(CCO)CC(=O)N(C)C(C)(C)Cc1ccccc1)C(C)(C)Cc1ccccc1 [Oxethazaine] | 102 | 103 | 106 | 115 | 99.2 | 103 | 97.9 | 128 |
| CC(C)NCC(O)COc1ccc(CCOCC2CC2)cc1 (centres undefined) [Betaxolol] | 99.8 | 98.5 | 100 | 101 | 96.4 | 100 | 99.6 | 108 |
| CCCc1nc(C(C)(C)O)c(C(=O)OCc2oc(=O)oc2C)n1Cc1ccc(-c2ccccc2-c2nnn[nH]2)cc1 [Olmesartan medoxomil] | 93.8 | 99.2 | 94.7 | 105 | 97 | 98.2 | 96.7 | 95.7 |
| C=CC[N+]1([C@H]2C[C@H]3[C@@H]4CC[C@H]5C[C@H](O)[C@@H](N6CCOCC6)C[C@]5(C)[C@H]4CC[C@]3(C)[C@H]2OC(C)=O)CCCC1 [Rocuronium bromide] | 104 | 105 | 116 | 110 | 104 | 104 | 104 | 107 |
| O=C1Cc2cc(CCN3CCN(c4nsc5ccccc45)CC3)c(Cl)cc2N1 [Ziprasidone hydrochloride] | 105 | 101 | 106 | 102 | 107 | 98.2 | 104 | 98.4 |
| CC(C)(C)CC(C)(C)c1ccc(OCCOCC[N+](C)(C)Cc2ccccc2)cc1 [Benzethonium chloride] | 102 | 94.7 | 75.7 | 17.6 | 97.9 | 93.1 | 66.7 | 18 |
| O=C1c2cccc3c2[C@H](CCC3)CN1[C@@H]1CN2CCC1CC2 [Palonosetron HCl] | 103 | 109 | 112 | 97 | 101 | 103 | 86.6 | 104 |
| C[N+](C)(C)C[C@H](O)CC(=O)[O-] [L-carnitine] | 102 | 104 | 103 | 113 | 101 | 107 | 102 | 107 |
| COc1ccc(Cl)cc1C(=O)NCCc1ccc(S(=O)(=O)NC(=O)NC2CCCCC2)cc1 [Glyburide] | 103 | 106 | 103 | 104 | 103 | 103 | 108 | 109 |
| CS(=O)(=O)c1ccc(C2=C(c3ccccc3)C(=O)OC2)cc1 [Rofecoxib] | 104 | 97.5 | 103 | 107 | 105 | 94.4 | 107 | 109 |
| Cc1onc(-c2ccccc2)c1-c1ccc(S(N)(=O)=O)cc1 [Bextra] | 101 | 97.9 | 104 | 107 | 103 | 100 | 95.1 | 111 |
| O=C(O)C(=O)O.[NH-][C@@H]1CCCC[C@H]1[NH-].[Pt+2] [Oxaliplatin] | 99.8 | 102 | 109 | 114 | 97.4 | 107 | 105 | 122 |

| SMILES | relative cell viability [1] | relative cell viability [2] | relative cell viability [3] | relative cell viability [4] | relative cell viability [5] | relative cell viability [6] | relative cell viability [7] | relative cell viability [8] |
| --- | --- | --- | --- | --- | --- | --- | --- | --- |
| CC(O)(P(=O)(O)O)P(=O)(O)O [Etidronate] | 95.8 | 96.9 | 99.7 | 109 | 95.1 | 96.5 | 95.9 | 105 |
| COC(=O)CCc1ccc(OCC(O)CNC(C)C)cc1 (centres undefined) [Esmolol HCl] | 103 | 104 | 105 | 80.4 | 104 | 104 | 108 | 112 |
| CN1CCC[C@H]1c1cccnc1 [Nicotine Ditartrate] | 97.5 | 99.9 | 106 | 113 | 104 | 104 | 103 | 109 |
| CCCC(=O)[O-].[Na+] [Sodium butyrate] | 103 | 101 | 99.4 | 107 | 98.7 | 99.2 | 105 | 107 |
| C=C1/C(=C\C=C2/CCC[C@]3(C)[C@@H]([C@H](C)CCCC(C)C)CC[C@@H]23)C[C@@H](O)C[C@@H]1O [Alfacalcidol] | 109 | 104 | 118 | 106 | 108 | 104 | 88.5 | 106 |
| CNCCCC12CCC(c3ccccc31)c1ccccc12 [Maprotiline hydrochloride] | 98.7 | 103 | 93.4 | 83.3 | 98.7 | 102 | 102 | 87.7 |
| CNS(=O)(=O)Cc1ccc2[nH]cc(CCN(C)C)c2c1 [Sumatriptan succinate] | 107 | 109 | 100 | 110 | 102 | 100 | 108 | 104 |
| CCOC(=O)c1ncn2c1CN(C)C(=O)c1cc(F)ccc1-2 [Flumazenil] | 104 | 107 | 100 | 115 | 107 | 98.5 | 104 | 106 |
| CC(C)(C(=O)O)c1ccc(C(O)CCCN2CCC(C(O)(c3ccccc3)c3ccccc3)CC2)cc1 (centres undefined) [Fexofenadine HCl] | 106 | 96.5 | 99.8 | 99.8 | 107 | 96.2 | 104 | 110 |
| C[C@@]12C[C@@]3(O)O[C@@H](O1)[C@]1(COC(=O)c4ccccc4)[C@H]3C[C@@]12O[C@@H]1O[C@H](CO)[C@@H](O)[C@H](O)[C@H]1O [Paeoniflorin] | 106 | 102 | 108 | 118 | 107 | 111 | 109 | 118 |
| CCOc1cc(CC(=O)N[C@@H](CC(C)C)c2ccccc2N2CCCCC2)ccc1C(=O)O [Repaglinide] | 84.4 | 97.2 | 109 | 109 | 67.6 | 110 | 114 | 115 |
| O=c1oc2cc(O)ccc2s1 [Tioxolone] | 106 | 104 | 108 | 110 | 107 | 109 | 113 | 106 |
| O=C1CCc2cc(OCCCCc3nnnn3C3CCCCC3)ccc2N1 [Cilostazol] | 107 | 107 | 111 | 107 | 105 | 108 | 106 | 109 |
| Cc1ccc(NC(=O)c2ccc(CN3CCN(C)CC3)cc2)cc1Nc1nccc(-c2cccnc2)n1 [Imatinib] | 101 | 101 | 110 | 107 | 105 | 100 | 98.6 | 111 |
| CCCC(CCC)C(=O)O[C@H]1C[C@H]2CC[C@@H](C1)[N+]2(C)C [Anisotropine Methylbromide] | 104 | 101 | 93.2 | 97.8 | 96.3 | 93.7 | 84.7 | 109 |
| NCCCC(O)(P(=O)(O)O)P(=O)(O)O [Alendronate] | 104 | 102 | 106 | 109 | 99.2 | 105 | 107 | 109 |
| OC1(c2ccc(Cl)c(C(F)(F)F)c2)CCN(CCCC(c2ccc(F)cc2)c2ccc(F)cc2)CC1 [Penfluridol] | 96.8 | 107 | 96.7 | 116 | 97.8 | 100 | 104 | 120 |
| CS(=O)(=O)CCNCc1ccc(-c2ccc3ncnc(Nc4ccc(OCc5cccc(F)c5)c(Cl)c4)c3c2)o1 [Lapatinib Ditosylate] | 107 | 116 | 116 | 84.4 | 107 | 115 | 122 | 61.7 |
| O=S(=O)(O)c1cc(O)ccc1O [Ethamsylate] | 105 | 101 | 105 | 109 | 96.6 | 101 | 96.8 | 107 |
| C#C[C@]1(O)CC[C@H]2[C@@H]3CCC4=CC(=O)CC[C@@H]4[C@H]3CC[C@@]21CC [Levonorgestrel] | 110 | 115 | 104 | 112 | 107 | 104 | 111 | 111 |
| Cc1nc2n(c(=O)c1CCN1CCC(c3noc4cc(F)ccc34)CC1)CCCC2 [Risperidone] | 104 | 109 | 106 | 113 | 104 | 109 | 104 | 114 |
